Among the data in the supplement of paper PMC10646978 are NF-kB reporter, IRF reporter and viability score values, retold here.

± gives the standard deviation.

Holding throughout (conditions): modulator concentration 10 µM
Assay [1] has as its system RAW-Dual (murine macrophage reporter line). Nature of the assay: NF-kB reporter (SEAP) activity fold change vs agonist alone; higher = enhanced NF-kB activity. Summed up:
(§1)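 Compound reached 10 μM final in each well by pin transfer, onto RAW-Dual murine macrophage reporter cells seeded at 50 000 per well in 384-well plates. After 1 hour at 37 °C, the cells were stimulated overnight with a PRR agonist. SEAP in the supernatant was read with QUANTI-Blue at 620 nm absorbance for NF-κB, and Lucia luciferase was read with QUANTI-Luc luminescence for IRF. Each signal was turned into fold change against the mean agonist-only control on the same plate, and two replicate plates were averaged with propagated errors.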

Assay [2] has the same test system. Nature of the assay: IRF reporter (Lucia luciferase) activity fold change vs agonist alone; higher = enhanced IRF activity. An outline of the steps: as §1
The test system is the same in assay [3]. Nature of the assay: viability score (confluency relative to resting cells, overnight) (fraction); higher = more viable, active = viable (0.7 or more). An outline of the steps:
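In 384-well plates, RAW-Dual macrophages received compound at a final 10 μM overnight. Two confluency masks were then made with IncuCyte software from IncuCyte images of all imaged wells. The viability score is defined as confluency relative to resting cells. Passing the cutoff required both masks to lie above 70% of resting cells.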

Where [4] appears, read: agonist: CpG ODN 1826 0.5 ug/mL.

For the compound `CN(CC(=O)O)c1nc2ccc(OC(F)(F)F)cc2s1`, the NF-kB reporter in assay [1] (setting [4]) amounted to 0.821 ± 0.15; in assay [1] (agonist: LPS 0.1 ug/mL) it was 1.03 ± 0.13; in assay [1] (agonist: MPLA […]), 0.736 ± 0.064. Moreover, the IRF reporter in assay [2] (agonist: 3'3'-cGAMP 10 ug/mL) amounted to 0.892 ± 0.048; in assay [2] (agonist: LPS 0.1 ug/mL) it was 0.941 ± 0.17; in assay [2] (agonist: MPLA […]), 0.952 ± 0.14. Besides, in assay [3], the viability score was 1.01 (active).

With `CC(=O)NC(CS)C(=O)O` (stereo not given), the NF-kB reporter was found to be 0.957 ± 0.074 in assay [1] (setting [4]), 0.934 ± 0.068 in assay [1] (agonist: LPS 0.1 ug/mL) and 0.96 ± 0.09 in assay [1] (agonist: MPLA […]). Moreover, the IRF reporter in assay [2] (agonist: 3'3'-cGAMP 10 ug/mL) amounted to 0.946 ± 0.035; in assay [2] (agonist: LPS 0.1 ug/mL), 1.08 ± 0.18; in assay [2] (agonist: MPLA […]), 1.08 ± 0.18. For the same compound, in assay [3], the viability score is 1.03 (active).

On to `COc1ccc(CNCc2cccc3ccccc23)cc1OC`, for which the figures for the NF-kB reporter in assay [1] (setting [4]), in assay [1] (agonist: LPS 0.1 ug/mL) and in assay [1] (agonist: MPLA […]) were 0.482 ± 0.04, 0.912 ± 0.094 and 0.966 ± 0.042, respectively. The IRF reporter in assay [2] (agonist: 3'3'-cGAMP 10 ug/mL) worked out at 0.832 ± 0.15; in assay [2] (agonist: LPS 0.1 ug/mL) it was 1.06 ± 0.086; in assay [2] (agonist: MPLA […]), 1.16 ± 0.21. In assay [3], the viability score is 0.997 (active).

Turning to `O=C1OCCN1C1CCN(C(=O)C2(c3ccc(F)cc3)CC2)C1` (stereo not given), the NF-kB reporter in assay [1] (setting [4]) was found to be 0.862 ± 0.094; in assay [1] (agonist: LPS 0.1 ug/mL), 0.907 ± 0.16; in assay [1] (agonist: MPLA […]) it was 1.06 ± 0.074. The IRF reporter in assay [2] (agonist: 3'3'-cGAMP 10 ug/mL) was found to be 0.843 ± 0.15; in assay [2] (agonist: LPS 0.1 ug/mL), 1.28 ± 0.3; in assay [2] (agonist: MPLA […]), 1.45 ± 0.51. Also, the viability score in assay [3] is 0.951 (active).

For the compound `Br.COc1ccc2c3c1OC1CC(O)C=CC31CCN(C)C2` (stereo not given), the NF-kB reporter in assay [1] (setting [4]) amounted to 1.06 ± 0.082; in assay [1] (agonist: LPS 0.1 ug/mL), 0.892 ± 0.095; in assay [1] (agonist: MPLA […]), 1.04 ± 0.1. Further, the IRF reporter was found to be 1 ± 0.04 in assay [2] (agonist: 3'3'-cGAMP 10 ug/mL), 1.34 ± 0.18 in assay [2] (agonist: LPS 0.1 ug/mL) and 1.43 ± 0.27 in assay [2] (agonist: MPLA […]). Besides, the viability score in assay [3] is 0.999 (active).

As to `CN1C(=O)C(=C2SC(=S)N(C(CCC(=O)O)C(=O)O)C2=O)c2ccccc21` (stereo not given), the NF-kB reporter in assay [1] (setting [4]) came out at 0.793 ± 0.053; in assay [1] (agonist: LPS 0.1 ug/mL), 1.02 ± 0.07; in assay [1] (agonist: MPLA […]) it was 0.845 ± 0.064. The IRF reporter was found to be 0.942 ± 0.035 in assay [2] (agonist: 3'3'-cGAMP 10 ug/mL), 1.28 ± 0.086 in assay [2] (agonist: LPS 0.1 ug/mL) and 1.03 ± 0.093 in assay [2] (agonist: MPLA […]). Further, in assay [3], the viability score is 1.01 (active).

Consider `Nc1ccccc1NC(=O)c1ccc(CNc2nccc(-c3cccnc3)n2)cc1`, for which the figures for the NF-kB reporter in assay [1] (setting [4]), in assay [1] (agonist: LPS 0.1 ug/mL) and in assay [1] (agonist: MPLA […]) were 2.46 ± 0.12, 1.73 ± 0.15 and 2.58 ± 0.15, respectively. Further, the IRF reporter in assay [2] (agonist: 3'3'-cGAMP 10 ug/mL) stood at 0.0523 ± 0.0046; in assay [2] (agonist: LPS 0.1 ug/mL), 0.16 ± 0.016; in assay [2] (agonist: MPLA […]), 0.186 ± 0.051. Besides, the viability score in assay [3] was 0.56 (inactive).

`Fc1ccc(Nc2nc(NN=Cc3ccc(Cl)cc3)nc(N3CCCCC3)n2)cc1`: the NF-kB reporter in assay [1] (setting [4]) was determined as 1.02 ± 0.087; in assay [1] (agonist: LPS 0.1 ug/mL) it was 0.949 ± 0.13; in assay [1] (agonist: MPLA […]), 1.01 ± 0.1. Moreover, the IRF reporter in assay [2] (agonist: 3'3'-cGAMP 10 ug/mL) came out at 1 ± 0.032; in assay [2] (agonist: LPS 0.1 ug/mL), 1.14 ± 0.12; in assay [2] (agonist: MPLA […]), 1.24 ± 0.2. In addition, in assay [3], the viability score was 1.05 (active).

As to `COC(CNC(=O)c1cc2ccccc2[nH]1)c1ccc(Cl)s1` (stereo not given), the NF-kB reporter in assay [1] (setting [4]) was determined as 0.989 ± 0.23; in assay [1] (agonist: LPS 0.1 ug/mL), 1.06 ± 0.081; in assay [1] (agonist: MPLA […]), 1.12 ± 0.11. For the same compound, the IRF reporter in assay [2] (agonist: 3'3'-cGAMP 10 ug/mL) amounted to 0.917 ± 0.045; in assay [2] (agonist: LPS 0.1 ug/mL) it was 1.26 ± 0.14; in assay [2] (agonist: MPLA […]) it was 1.48 ± 0.19. The viability score in assay [3] was 0.882 (active).

In the case of `Cc1ccc(C(CNC(=O)NC2CCCC2)OCCO)cc1` (stereo not given), the NF-kB reporter in assay [1] (setting [4]) was 0.622 ± 0.072; in assay [1] (agonist: LPS 0.1 ug/mL), 1.08 ± 0.1; in assay [1] (agonist: MPLA […]), 0.808 ± 0.047. For the same compound, the results for the IRF reporter in assay [2] (agonist: 3'3'-cGAMP 10 ug/mL), in assay [2] (agonist: LPS 0.1 ug/mL) and in assay [2] (agonist: MPLA […]) were 0.944 ± 0.075, 1.07 ± 0.1 and 1.1 ± 0.27, respectively. Besides, in assay [3], the viability score is 1.01 (active).

With `CC(=O)Nc1c(-c2ccc3ccccc3c2)nc2ccccn12`, the values for the NF-kB reporter in assay [1] (setting [4]), in assay [1] (agonist: LPS 0.1 ug/mL) and in assay [1] (agonist: MPLA […]) were 1.37 ± 0.33, 0.942 ± 0.079 and 1.07 ± 0.11, respectively. The IRF reporter in assay [2] (agonist: 3'3'-cGAMP 10 ug/mL) came to 0.949 ± 0.032; in assay [2] (agonist: LPS 0.1 ug/mL), 1.14 ± 0.15; in assay [2] (agonist: MPLA […]) it was 1.16 ± 0.14. Further, the viability score in assay [3] is 0.995 (active).

Consider `O=C(Cc1ccc(Cl)cc1)Nc1ccc2oc(-c3c(F)c(F)c(F)c(F)c3F)nc2c1`, for which the NF-kB reporter was determined as 0.931 ± 0.097 in assay [1] (setting [4]), 0.882 ± 0.12 in assay [1] (agonist: LPS 0.1 ug/mL) and 0.696 ± 0.059 in assay [1] (agonist: MPLA […]). Besides, the IRF reporter stood at 0.698 ± 0.028 in assay [2] (agonist: 3'3'-cGAMP 10 ug/mL), 1.32 ± 0.12 in assay [2] (agonist: LPS 0.1 ug/mL) and 1.07 ± 0.11 in assay [2] (agonist: MPLA […]). The viability score in assay [3] was 1.01 (active).

As to `CCOc1cccc2sc(N(CCCN(C)C)C(=O)c3ccc(Cl)s3)nc12.Cl`, the NF-kB reporter came to 0.938 ± 0.042 in assay [1] (setting [4]), 1.06 ± 0.19 in assay [1] (agonist: LPS 0.1 ug/mL) and 0.898 ± 0.12 in assay [1] (agonist: MPLA […]). Also, the IRF reporter in assay [2] (agonist: 3'3'-cGAMP 10 ug/mL) was determined as 0.747 ± 0.093; in assay [2] (agonist: LPS 0.1 ug/mL), 0.989 ± 0.26; in assay [2] (agonist: MPLA […]) it was 0.954 ± 0.38. Moreover, the viability score in assay [3] is 0.917 (active).

Turning to `CC(C)NCC(O)c1ccc(NS(C)(=O)=O)cc1.Cl` (stereo not given), the values for the NF-kB reporter in assay [1] (setting [4]), in assay [1] (agonist: LPS 0.1 ug/mL) and in assay [1] (agonist: MPLA […]) were 0.99 ± 0.098, 1.02 ± 0.057 and 1 ± 0.043, respectively. The IRF reporter is 1.01 ± 0.056 in assay [2] (agonist: 3'3'-cGAMP 10 ug/mL), 0.978 ± 0.082 in assay [2] (agonist: LPS 0.1 ug/mL) and 0.99 ± 0.09 in assay [2] (agonist: MPLA […]). The viability score in assay [3] is 1 (active).

On to `Cn1c(=O)c2c(ncn2CC(=O)O)n(C)c1=O` [Prestw-1507], for which the NF-kB reporter in assay [1] (setting [4]) came out at 0.918 ± 0.25; in assay [1] (agonist: LPS 0.1 ug/mL), 1.19 ± 0.12; in assay [1] (agonist: MPLA […]), 1.04 ± 0.086. Besides, the IRF reporter in assay [2] (agonist: 3'3'-cGAMP 10 ug/mL) was 0.945 ± 0.053; in assay [2] (agonist: LPS 0.1 ug/mL), 0.96 ± 0.099; in assay [2] (agonist: MPLA […]) it was 1.17 ± 0.15. Further, in assay [3], the viability score is 0.992 (active).
